Assay outcomes as filed in PubChem BioAssay.
Compounds with a hit are over-represented: about 5.2% of the library has one in this group of screens.
Sfp inh: Sfp phosphopantetheinyl transferase inhibition; Q9F4F7; Biochemical Sfp PPTase activity, qHTS; Potency, µM, without a hit: largest response in the series, negative = inhibition, usual class: inhibitors; 310,000 compounds, 3.5% hits; AID 1490;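 note: the enzyme is Sfp with the accession as filed and its product quenches rhodamine fluorescence; potency is the fitted concentration of half-maximal effect; 0% = enzyme reaction without inhibitor and -100% = no enzyme wells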
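Fluorescence-quenching assay: 15 nM Sfp-PPTase preincubated 15 min at room temperature with compound, then 5 uM rhodamine-CoA and 12.5 uM BHQ-2-labelled YbbR peptide added. Fluorescence (ex 525/em 598 nm) read at start and after 30 min; difference gives rate.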
Tau fluor cs: counter-screen for tau fibril formation inhibitors; tau K18 P301L Alexa594 fluorescence, heparin fibrillization; Potency, µM (titrated, usually from 57.7 µM), without a hit: top-dose activity change, negative = decrease; 280,000 compounds, 0.93% hits; note: potency is the fitted concentration of half-maximal effect; nearly all actives have a fitted effect of over 55% in size
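Human K18 P301L tau (15 uM unlabeled plus 0.24 uM Alexa 594-labeled, final) in 100 mM sodium acetate pH 7 was mixed with compound and 20 uM heparin and incubated 6 hr at 37 C.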
Coupling enz: counter-screen for Giardia aldolase inhibitors: coupling enzyme system; activity change, negative = inhibition, % at 58.2 µM, hits read low; coupling enzyme system counterscreen, AmpLite Red fluorescence; 290,000 compounds, 0.67% hits; in the data active = activity change below about -30%
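Counterscreen lacking aldolase: glyceraldehyde-3-phosphate coupling-enzyme reagent preincubated 10 min at RT with compound (at 57.5 uM final), then substrate/coupling system with AmpLite Red added; fluorescence read at 525/598 nm after 20 min RT.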
Tau ThT inhib: blocks human tau fibril formation measured by thioflavin T. P10636. recombinant tau K18 P301L (four-repeat tau fragment), heparin-induced fibrillization, ThT fluorescence. Potency, µM (highest dose often 57.4 µM), for inactives: at the highest dose activity, negative = inhibition, most hits filed as inhibitors. 270,000 compounds, 2.1% hits. AID 1460; note: potency is the fitted concentration of half-maximal effect; nearly all actives have a fitted effect of over 55% in size
Target sequence (P10636 561-689 P618L limits assumed): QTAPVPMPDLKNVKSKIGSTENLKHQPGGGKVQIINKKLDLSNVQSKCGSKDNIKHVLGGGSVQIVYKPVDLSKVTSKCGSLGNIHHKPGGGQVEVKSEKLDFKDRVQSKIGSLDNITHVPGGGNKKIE
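Recombinant human tau K18 fragment […] carrying P301L, 15 uM unlabeled plus 0.24 uM Alexa 594-labeled, was fibrillized with 20 uM heparin in 100 mM sodium acetate pH 7 for 6 hr at 37 C; 30 uM ThT fluorescence read after 1 hr.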
Tau fibril FP: inhibitors of human tau fibril formation. Potency, µM (doses to about 57.7 µM), for inactives: top-dose activity, negative = inhibition, usual class: inhibitors. 280,000 compounds, 0.39% hits. P10636. K18 P301L tau heparin fibrillization, Alexa594 FP, 6 h; note: potency is the fitted concentration of half-maximal effect; nearly all actives have a fitted effect of over 55% in size
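Steps: dispense K18 P301L tau (15 uM plus 0.24 uM Alexa 594 tracer, final) in pH 7 sodium acetate; add compound; add heparin (20 uM final); incubate 6 hr, 37 C; add ThT (30 uM final); after 1 hr ambient, read FP.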
Starred values were filed as active, the others as inactive; ? = inconclusive; nt = no result shown; ! = a repeat was not active; [ ] = dose if it differs, or a comment. Unless noted, calls come from the whole dose curve; as a rule, active = well fitted curve in the direction sought with a large enough effect; inconclusive = small, poorly fitted or top-dose-only effect, or another doubt; inactive = no such curve, though single readings can be large; an effect the other way counts as inactive or inconclusive. Unless noted, % is set by controls: 0 for no effect and ±100 for the full control effect.

SMILES	Sfp inh	Tau fluor cs	Coupling enz	Tau ThT inhib	Tau fibril FP
Cc1cccc(OCCn2c(=S)[nH]c3ccccc32)c1	6.3µM*	8%	-3	9%	7%
COc1ccc(OC)c(NC(=O)CSc2nnc(-c3ccco3)n2-c2ccc(C(=O)O)cc2)c1	56µM*	-1%	-13	-6%	-3%
COc1ccccc1NC(=O)c1c(N=Cc2c(O)ccc3ccccc23)cnn1C	?	?	-40*	?	?
COc1ccc(OC)c(C2CC(=O)c3c([nH]c(C(=O)OCc4ccc(C)cc4)c3C)C2)c1 (stereo not drawn)	nt	-21%	nt	?	-6%
NC(=S)N/N=C/c1ncc(C(F)(F)F)cc1Cl	25µM*	-13%	-7	-20%	-10%
O=C(NCc1ccco1)c1ccc2nccnc2c1	10%	nt	-4	nt	nt
CCOC(=O)c1noc2ncnc(NCc3ccccc3OC)c12	nt	-11%	nt	-8%	-10%
Cc1cccn2c(=O)c3cc(C(=O)NCCc4ccccc4)c(=N)n(CCCn4ccnc4)c3nc12	9%	11µM*[quencher]	7	11µM*	25µM*
CCC/C=C(\CCC)C(NS(C)(=O)=O)c1ccccc1 (stereo not drawn)	27%	-3%	3	-2%	-3%
COc1ccc(C)cc1NC(=O)CSc1nnc(COc2ccccc2)n1Cc1ccco1	79µM*	-15%	1	?	-3%
COc1cc(-c2nnc(-c3cc(OC)c(OC)c(OC)c3)o2)cc(OC)c1OC	17%	0%	-1	1%	-3%
COCCNCC(=O)Nc1nc(C)cs1	45µM*	-4%	1	-13%	-5%
Cc1ccc(C(=O)Oc2ccccc2N2C(=O)C3CCC(C)CC3C2=O)cc1 (stereo not drawn)	2%	-9%	-1	-17%	14%
COc1cc2[nH]c(=S)n(CCN3CCOCC3)c(=O)c2cc1OC	18µM*	4%	0	-2%	6%
O=C(NCc1ccco1)Nc1cccs1	18µM*	-20%	0	?	-2%
Cc1ccsc1C1C=C(c2cccc(Br)c2)Nc2ncnn21 (stereo not drawn)	45µM*	-3%	0	-7%	-3%
Cc1ccc(C(=O)O/N=C\c2ccc(N3CCCCC3)c([N+](=O)[O-])c2)cc1	6%	-17%	1	4.5µM*	11%
C=CCN(C(C(=O)OC)C(C)C)S(=O)(=O)C=C (stereo not drawn)	23%	nt	-1	nt	nt
CN(Cc1ccccc1)C(=O)c1cccc(NC(=O)c2nsc3ccccc23)c1	nt	-22%	nt	-14%	-3%
COc1ccc(C(=O)NCc2oc(-c3ccccc3)cc2C(=O)O)cc1	25µM*	3%	8	3%	4%
Fc1ccccc1CN1CCCCCCC1	56µM*	3%	0	-2%	0%
O=c1c(CCc2ccccc2)nc2cnc(N3CCOCC3)nc2n1Cc1ccc(F)cc1	0%	nt	-3	nt	nt
O=C(Cc1ccc([N+](=O)[O-])cc1)N1CCN(c2ccc([N+](=O)[O-])cc2)CC1	10%	nt	-2	nt	nt
COc1cc(OC)c(N(C)C(=O)c2cn(C3CCCC3)c(=O)c3c2c2ccccc2n3C)cc1Cl	nt	-20%	nt	?	1%
COc1ccc(CCNC(=O)CCSCc2ccccc2Cl)cc1OC	nt	-6%	nt	-4%	1%
Cc1cccc(CSc2nc3c(c(=O)[nH]2)C(c2cccc(O)c2)CC(=O)N3)c1 (stereo not drawn)	nt	-7%	nt	2%	-3%
C=C(C)COc1ccc(-c2[nH]ncc2-c2ccccc2)c(O)c1	12%	18µM*[quencher]	-1	-15%	-5%
CCc1ccc(Nc2n[n+](-c3ccccc3)c(-c3cc(OC)c(OC)cc3Br)s2)cc1	-8%	nt	0	nt	nt
CCOC(=O)c1c(S(=O)(=O)NCC(=O)N(C)Cc2ccccc2)c(C)n(C)c1C	nt	0%	nt	4%	0%
COc1cc(CN2CCN(Cc3ccc(SC)cc3)CC2)cc(OC)c1O	56µM*	-21%	2	?	-2%
